Out of some 3,200 compounds screened, about 300 (9.4%) showed activity. The entries come from a sample that favours actives as a whole.
Test system: A673/TR/shEF
Assay: cell viability (LOESS-normalised, relative to median of negative controls) (log2 ratio); higher = more viable cells (less compound effect), active = hit call of the paper (over 3 MAD below the median)
Conditions: treatment time: 72 h
Outline: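 A673/TR/shEF Ewing sarcoma cells were plated at 1,500 per well in 384-well plates and cultured with or without doxycycline, added 24 h before compounds, to induce EWS-FLI1 shRNA knockdown. Library compounds at two or more concentrations, alongside DMSO controls, were applied for three days. Cell viability was measured by CellTiter-Glo luminescence on an Envision reader. Readings were LOESS-corrected per plate, divided by the median of negative controls and log2-transformed, and hits were wells lying at least three median absolute deviations from the median of all screened wells.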

[1] = 0.25 µM, library screen: screen1, EWS-FLI1 expression: high (no doxycycline)
[2] = 0.25 µM, library screen: screen1, EWS-FLI1 expression: low (doxycycline-induced shRNA knockdown)
[3] = 2.5 µM, library screen: screen1, EWS-FLI1 expression: high (no doxycycline)
[4] = 2.5 µM, library screen: screen1, EWS-FLI1 expression: low (doxycycline-induced shRNA knockdown)
[5] = 0.25 µM, library screen: screen2, EWS-FLI1 expression: high (no doxycycline)
[6] = 0.25 µM, library screen: screen2, EWS-FLI1 expression: low (doxycycline-induced shRNA knockdown)
[7] = 2.5 µM, library screen: screen2, EWS-FLI1 expression: high (no doxycycline)
[8] = 2.5 µM, library screen: screen2, EWS-FLI1 expression: low (doxycycline-induced shRNA knockdown)
[9] = 0.025 µM, library screen: screen2, EWS-FLI1 expression: high (no doxycycline)
[10] = 0.025 µM, library screen: screen2, EWS-FLI1 expression: low (doxycycline-induced shRNA knockdown)
[11] = 25 µM, library screen: screen2, EWS-FLI1 expression: high (no doxycycline)
[12] = 25 µM, library screen: screen2, EWS-FLI1 expression: low (doxycycline-induced shRNA knockdown)

Measured: cell viability (log2)

COc1ccc(CN2CCN(Cc3cccc(F)c3)CC2)cc1
inactive: [1] 0.0679 | [2] 0.104 | [3] 0.124 | [4] 0.0696

Nc1ncnc2c1ncn2[C@@H]1O[C@@H]2COP(O)(=S)O[C@H]2[C@H]1O (stereo not given in full)
inactive: [5] 0.205 | [6] 0.149 | [7] 0.079 | [8] 0.148

CSc1nc(NC(C)C)nc(NC(C)C)n1
inactive: [1] 0.0904 | [2] -0.0688 | [3] 0.0234 | [4] 0.0938

CNC(=O)O/N=C(\C)SC
inactive: [1] 0.0466 | [2] 0.0661 | [3] 0.0904 | [4] 0.143

O=C1C=C2C(=CCOC2O)O1 (stereo not given)
inactive: [2] 0.05
active: [1] -0.259 | [3] -2.95 | [4] -0.992

C=CCN1CC[C@@]2(C)c3cc(O)ccc3CC1[C@@H]2C
inactive: [5] 0.194 | [6] 0.135 | [7] 0.028 | [8] 0.047

N#C[C@H](O[C@@H]1O[C@H](CO[C@@H]2O[C@H](CO)[C@@H](O)[C@H](O)[C@H]2O)[C@@H](O)[C@H](O)[C@H]1O)c1ccccc1
inactive: [9] 0.166 | [10] 0.0523 | [1] 0.122 | [2] -0.00438 | [5] 0.174 | [6] 0.00657 | [3] 0.113 | [4] 0.0319 | [7] 0.1 | [8] 0.0264 | [11] 0.202 | [12] 0.0554

CC(=O)[C@H]1CC[C@H]2[C@@H]3CC[C@H]4C[C@H](O)CC[C@]4(C)[C@H]3C(=O)C[C@]12C
inactive: [5] 0.0616 | [6] 0.101
active: [7] -2.77 | [8] -0.524

CC(=O)[C@H]1CC[C@H]2[C@@H]3CC[C@H]4C[C@H](O)CC[C@]4(C)[C@H]3CC[C@]12C
inactive: [5] 0.267 | [6] 0.093 | [7] 0.266 | [8] 0.165

CC(=O)[C@H]1CC[C@H]2[C@@H]3CC[C@H]4C[C@@H](O)CC[C@]4(C)[C@H]3CC[C@]12C
inactive: [1] 0.0984 | [2] 0.068 | [3] 0.0674 | [4] 0.135

CNC(=O)Oc1cccc2c1OC(C)(C)C2
inactive: [1] 0.0513 | [2] 0.0685 | [3] 0.07 | [4] 0.106

ClC1=C(Cl)[C@]2(Cl)[C@@H]3[C@@H]4C[C@@H]([C@H]5O[C@@H]45)[C@@H]3[C@@]1(Cl)C2(Cl)Cl
inactive: [1] 0.163 | [2] 0.0877 | [3] 0.115 | [4] 0.192

CC(=O)O[C@H]1CC[C@@]2(C)C(=CCC3C2CC[C@]2(C)C(=O)CCC32)C1 (stereo not given in full)
inactive: [1] 0.0955 | [2] 0.0874 | [3] 0.042 | [4] 0.106

C[C@]12CC[C@H]3[C@@H](CC[C@]4(O)C[C@@H](O)CC[C@]34C=O)[C@@]1(O)CC[C@@H]2C1=CC(=O)OC1
active: [3] -1.21 | [4] -1.3
inactive: [1] 0.0251 | [2] -0.17

CC(=O)OC1CCC23C(=O)OC45CCC(C6=CC(=O)OC6)C4(C)CCC2C5CCC3(O)C1 (stereo not given)
inactive: [1] -0.0349 | [2] -0.171
active: [3] -1.11 | [4] -1.12

CC(=O)O[C@H]1CC[C@]2(C=O)C3CC[C@]4(C)[C@@H](C5=CC(=O)OC5)CC[C@]4(O)C3CC[C@]2(O)C1 (stereo not given in full)
inactive: [1] 0.0163 | [2] -0.145
active: [3] -1.12 | [4] -1.15

NCCC(O)C(=O)NC1CC(N)C(OC2OC(CN)C(O)C(O)C2N)C(OC2OC(CO)C(O)C2O)C1O (stereo not given)
inactive: [1] 0.0254 | [2] -0.0377 | [3] 0.12 | [4] -0.0236

CCN1C[C@]2(C)CC[C@H](O)[C@]34C1[C@H](C[C@H]23)[C@@]1(O)C[C@H](OC)[C@H]2C[C@@H]4[C@@H]1[C@H]2O
inactive: [5] 0.0509 | [6] 0.0197 | [7] 0.0295 | [8] 0.0503

COC(=O)COc1ccc(Cl)cc1Cl
inactive: [1] 0.022 | [2] -0.0423 | [3] 0.11 | [4] 0.0409

COc1cccc(CN2CCN(Cc3cccc(F)c3)CC2)c1
inactive: [1] 0.0335 | [2] 0.131 | [3] 0.0329 | [4] 0.0279

C[C@@H]1CC[C@@]2(NC1)O[C@H]1C[C@H]3[C@@H]4CC=C5C[C@@H](O)CC[C@]5(C)[C@H]4CC[C@]3(C)[C@H]1[C@@H]2C
inactive: [9] 0.0804 | [10] 0.071 | [1] 0.101 | [2] 0.14 | [5] 0.194 | [6] 0.0802 | [3] 0.13 | [4] 0.0856 | [7] 0.106 | [8] 0.133 | [11] 0.0875 | [12] 0.0211
